From PubChem BioAssay
A selection: hits, their analogues and other compounds. The true share with any hit is near 2%.
MBD2 DNA inh = inhibitors of MBD2 binding to methylated DNA, primary screen, biochemical, TR-FRET, DNA-binding domain, human | Methyl-CpG-binding domain protein 2 (Homo sapiens), Q9UBB5 | MBD2 binding to methylated oligonucleotide | inhibition, % at 4.4 µM | 370,000 compounds, 0.31% hits | AID 686964, 2013; in the data active = inhibition above about 13%
Rin1-Abl PPI inh = inhibitors of Rin1-Abl protein binding, primary screen, biochemical, TR-FRET. Tyrosine-protein kinase ABL1 (Homo sapiens) + Ras and Rab interactor 1 (Homo sapiens), …. inhibition, % at 7.35 µM. 360,000 compounds, 0.4% hits. AID 588664, 2011; in the data active = inhibition above about 5%, passing the limit was not always enough
UHRF1 MBD2 ctr = UHRF1 methylated DNA binding inhibitors, primary screen, counter-screen for MBD2 inhibitor project, biochemical, TR-FRET, human UHRF1, single concentration. E3 ubiquitin-protein ligase UHRF1 (Homo sapiens), Q96T88. UHRF1 binding to methylated oligo. inhibition, % at 4.4 µM. 370,000 compounds, 0.75% hits; in the data active = inhibition above about 21%;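 note: UHRF1 SRA domain binding a hemimethylated CpG hairpin DNA probe; 0% = median of test compound wells and 100% = reference inhibitor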
Target sequence (Q96T88 whole entry, looked up, the tested form may be a part): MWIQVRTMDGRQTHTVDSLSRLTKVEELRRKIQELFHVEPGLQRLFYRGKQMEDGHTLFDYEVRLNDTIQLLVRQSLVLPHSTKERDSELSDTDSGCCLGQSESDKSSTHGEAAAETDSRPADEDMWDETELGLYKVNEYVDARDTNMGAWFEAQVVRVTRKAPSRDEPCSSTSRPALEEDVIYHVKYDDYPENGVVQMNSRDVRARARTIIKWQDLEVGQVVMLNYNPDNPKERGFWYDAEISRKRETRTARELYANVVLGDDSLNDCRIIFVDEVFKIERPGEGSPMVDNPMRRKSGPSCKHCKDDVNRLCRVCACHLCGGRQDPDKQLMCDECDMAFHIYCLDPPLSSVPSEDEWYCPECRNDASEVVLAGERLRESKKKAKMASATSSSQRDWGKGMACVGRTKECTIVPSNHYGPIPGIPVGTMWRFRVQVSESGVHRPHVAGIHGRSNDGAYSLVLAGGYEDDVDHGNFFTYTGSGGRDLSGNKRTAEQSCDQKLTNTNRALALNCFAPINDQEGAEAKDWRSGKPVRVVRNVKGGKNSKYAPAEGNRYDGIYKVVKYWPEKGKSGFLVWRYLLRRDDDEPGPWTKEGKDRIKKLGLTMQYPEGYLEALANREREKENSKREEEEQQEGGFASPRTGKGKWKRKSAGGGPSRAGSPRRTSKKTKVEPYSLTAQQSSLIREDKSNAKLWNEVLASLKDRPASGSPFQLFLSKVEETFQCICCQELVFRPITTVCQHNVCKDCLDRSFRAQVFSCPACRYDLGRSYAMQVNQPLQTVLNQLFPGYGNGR
TCR-CD3 inh = inhibitors of human TCR-CD3 interaction, primary screen, biochemical, fluorescence, TAMRA-labeled TCR probe; 360,000 compounds, 0.37% hits; T-cell receptor (TCR); inhibition, % at 9.4 µM; in the data active = inhibition above about 19%;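 note: recombinant mutant TCR 2C K166C tagged with TAMRA read by polarization; 0% = receptor in buffer alone and 100% = receptor with positive control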
LEDGF integ inh = blockers of LEDGF/p75-dependent integrase strand transfer – biochemical, TR-FRET, high throughput, primary screen; AID 743269, 2014; HIV-1 integrase (with human LEDGF/p75); inhibition, % at 3.7 µM; TR-FRET IN-LEDGF/p75 DNA integration, Eu/Cy5; 370,000 compounds, 0.64% hits;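 active = inhibition above the screen-wide mean plus 3 SD, cut at about 13% in these data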;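 note: signal is the Cy5 over europium emission ratio at 671 and 618 nm; 0% = plate median of compound wells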
Rin1-Abl confirm = Rin1-Abl binding inhibitor retest, confirmation, biochemical, TR-FRET. shares compounds with Rin1-Abl PPI inh. purified proteins. inhibition, % at 7.35 µM. 1,300 compounds, 49% hits. AID 602124, 2011
GFP quench-1 = GFP fluorescence inhibitors and quenchers, artefact control for Rin1-Abl interaction inhibitor project, biochemical. shares compounds with Rin1-Abl PPI inh. inhibitors/quenchers counterscreen. inhibition, % at 6.75 µM. 1,300 compounds, 8.5% hits;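 note: ABL1-eGFP fusion protein alone without its partner RIN1-SBP; 0% = protein with vehicle and 100% = wells lacking protein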
GFP quench dose = GFP fluorescence inhibitors and quenchers, dose response, artefact control for Rin1-Abl interaction inhibitor project, biochemical; shares compounds with Rin1-Abl PPI inh; 230 tested, under 10 active; IC50, µM; GFP fluorescence interference/quenching counterscreen; call rule not given here;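 note: ABL1-eGFP fusion protein alone without its RIN1 binding partner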
GFP quench-2 = GFP fluorescence inhibitors and quenchers, late-stage follow-up, artefact control for Rin1-Abl interaction inhibitor project, biochemical, dose response; shares compounds with Rin1-Abl PPI inh; GFP fluorescence quenching counterscreen; IC50, µM; 25 tested, under 10 active; AID 602397, 2012; call rule not given here
Starred values were filed as active, the others as inactive; x = not tested or not shown. Cut-off read from the data, not from the text of the source, unless noted: active = inhibition above about 6.5%; inactive = the rest.

SMILES	MBD2 DNA inh	Rin1-Abl PPI inh	UHRF1 MBD2 ctr	TCR-CD3 inh	LEDGF integ inh	Rin1-Abl confirm	GFP quench-1	others
Cc1nc(N/N=C/c2ccc(O)cc2O)cc(N2CCOCC2)n1	3.2	36.0*	-0.9	-0.2	-1.8	44.5*	-2.0	GFP quench dose=>67.5
COC(=O)[C@]12CCCCC=C1N(Cc1ccco1)C(=O)[C@H](CC(=O)NCc1ccccc1)C2	1.2	x	11.8	-2.3	-2.8	x	x
Cc1ccc(C(=O)N2CCCC(CCC(=O)N3CCN(c4ccccn4)CC3)C2)cc1 (stereo not drawn)	-2.7	9.3	-2.3	12.1	3.7	x	x
CC12CCC(=O)N1C(C(=O)N1CCN(S(=O)(=O)c3ccc(Br)cc3Cl)CC1)CS2 (stereo not drawn)	-1.0	18.6*	-2.6	6.3	5.4	17.4*	1.5	GFP quench dose=>67.5
COc1ccc(C[C@H]2CN3C(=NC[C@@H]3Cc3ccc(O)cc3)N2C[C@H](C)NC(=O)c2ccc(C)c(Br)c2)cc1	x	9.4*	x	x	x	1.3	0.0
CC(C)(C)n1ncc2c(=O)n(Cc3cccc(Cl)c3)cnc21	-2.4	7.6*	-3.3	6.8	-0.8	-0.8	-0.9
CCN1CCN(Cc2oc(CO)cc(=O)c2O)CC1	3.2	5.0*	0.1	-1.6	-0.9	0.8	-1.4
Cc1cccc(NC(=O)C(c2ccccc2Cl)N2CCOCC2)c1 (stereo not drawn)	0.9	8.2*	-1.8	9.2	0.8	-1.4	0.6
O=C(CSC1=NNC(c2ccccn2)S1)Nc1ccccc1 (stereo not drawn)	-2.7	6.5*	-6.1	-4.8	-3.6	-5.6	2.5
Cc1cc(NC(=O)CSc2cn(CCNC(=O)c3ccccc3)c3ccccc23)no1	x	24.1*	x	x	x	14.2*	1.9
Cc1cc(C(=O)N/N=C/c2cccc(OC(=O)c3cccc(Br)c3)c2)n[nH]1	-3.2	-1.1	-1.2	1.3	0.0	x	x
CCN(C(=O)N(CC)c1ccccc1)c1ccccc1	-1.4	2.8	0.4	8.2	1.5	x	x
COc1ccc2nc3cc(Cl)ccc3c(Nc3cc(C(C)C)c(O)cc3C)c2c1	-1.2	-0.3	1.4	-9.2	-2.5	x	x
CCOC(=O)c1c(C)n(C(=O)c2ccco2)c(=O)n1C(=O)c1ccco1	-3.2	36.1*	-0.1	-1.0	-0.6	34.7*	-0.8	GFP quench dose=>67.5
Cc1ccc(S(=O)(=O)c2nnn3c2nc(N2CCOCC2)c2ccccc23)cc1C	-0.6	1.7	0.2	4.7	2.4	x	x
CCOC(=O)NC(=O)CSc1ccc(S(=O)(=O)N2CCCCC2)cn1	3.3	0.1	1.1	2.4	2.4	x	x
COc1cc2c(cc1OC)C(C)N(C(=O)c1ccc(Br)o1)CC2 (stereo not drawn)	-1.4	11.5*	-0.2	2.8	-1.3	4.6	2.1
O=C(/C=C/c1cccnc1)c1cccc(O)c1	-1.4	8.6*	-3.5	0.9	1.3	10.2*	-0.2
CN(CCc1ccccc1)C(=O)c1cccc(NC(=O)Cc2cccc(NC(=O)C3CCN(C(=O)C4CCCC4)CC3)c2)c1	3.7	-2.5	-3.0	1.8	0.9	x	x
Cc1ccccc1C(=O)NNC(=S)NC(=O)c1ccc(Cl)cc1Cl	-5.2	-2.9	-8.5	1.5	1.2	x	x
COC(=O)N1C[C@H](OCc2ccccc2)[C@H]2C[C@@H]1c1ccccc1O2	-4.4	x	2.5	0.6	-0.9	x	x
C=CCN=C1NC(CCc2ccccc2)C(C(=O)OC)=C(C)N1C (stereo not drawn)	4.3	x	0.6	-3.1	-3.1	x	x
CC1=NN(c2ccccc2)C(=O)/C1=C/c1ccc(Cl)cc1	7.9	12.4*	12.4	-2.5	8.4	0.2	2.4
C[C@H](NC(=O)C[C@@H]1C=C[C@@H](NC(=O)CN2CCOCC2)[C@@H](CO)O1)c1ccccc1	-1.5	x	-0.4	-5.4	2.0	x	x
CC1=NN(c2ccccc2)C(=O)/C1=C/c1ccc[nH]1	-2.6	-2.9	-7.5	3.1	-1.2	x	x
SMILES	MBD2 DNA inh	Rin1-Abl PPI inh	UHRF1 MBD2 ctr	TCR-CD3 inh	LEDGF integ inh	Rin1-Abl confirm	GFP quench-1	others
Cn1c(=O)c2c(nc(SCCCC#N)n2Cc2c(F)cccc2Cl)n(C)c1=O	-4.8	7.2*	0.9	1.7	2.6	9.2*	-1.0
Cc1c(C(=O)NCC(c2ccco2)N(C)C)oc2c(Cl)cccc12 (stereo not drawn)	1.1	38.9*	0.7	-1.8	-0.7	46.8*	-0.2	GFP quench dose=>67.5;GFP quench-2=>67.5
O=C(CNC(=O)C1CC1)Nc1ccc(F)c(F)c1F	1.2	-0.9	2.1	-4.5	-2.3	x	x
O=C(Cc1ccc(NC(=O)C2CCN(C(=O)C3CCCC3)CC2)cc1)Nc1cccc(C(=O)N2CCCCC2)c1	-1.3	17.2*	-0.6	4.4	4.3	16.8*	-0.4	GFP quench dose=>67.5
COc1ccc(CNC(=O)N2[C@H]3CC[C@@H]2C=C(c2ccc(F)cc2OCc2ccccc2)C3)cc1OC	-0.8	0.2	2.6	-4.8	-3.4	x	x
COc1ccc(CC(=O)Nc2ccc(S(=O)(=O)N3CCCCC3)cc2)cc1OC	1.4	10.4*	4.0	-7.8	-3.2	6.7*	-1.0
CC(C)OC(=O)c1ccc(NCc2cc(O)ccc2O)cc1	-4.3	1.7	-4.1	0.8	9.9	x	x
C=CCn1c(C)nnc1SCC(=O)Nc1nc(C)c(C(=O)N(C)C)s1	0.1	12.8*	1.8	1.3	-1.2	-0.4	-0.1
COc1ccc(CNC(=O)CCSCc2cccc(Cl)c2)c(OC)c1	-5.7	5.2*	-3.7	10.6	1.6	-1.5	1.8
CCN(CC(=O)Nc1c(F)cccc1F)C(=O)c1cccn1C	-2.1	0.0	1.4	-4.0	7.6	x	x
